# In PubChem BioAssay:
# Records with an inconclusive call do not appear. The source made the active and inactive calls. Rule as the data show it, unless noted: active = inhibition above about 80%; inactive = the rest.
# What was measured:
# [1] = growth inhibition of DIPG glioma cells, dose response, cell-based, SU-DIPG-XVII, MIPE5.0, CellTiter-Glo, qHTS (AID 1347060; cut-off not given, nearly all actives have AC50 up to about 26 µM;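 as to AC50: cells exposed to compound for 48 hours before viability readout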); settings: SU-DIPG-XVII viability, CellTiter-Glo ATP luminescence
# [2] = growth inhibition of DIPG glioma cells, dose response, cell-based, SU-DIPG-XIII, MIPE5.0, CellTiter-Glo, qHTS (AID 1347064; cut-off not given, nearly all actives have AC50 up to about 23 µM;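 as to AC50: cells exposed to compound for 48 hours before the viability read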); settings: SU-DIPG-XIII viability, CellTiter-Glo ATP luminescence
# [3] = JHH-DIPG-1 glioma cell viability, MIPE5.0 library, CellTiter-Glo luminescence, qHTS (AID 1347067; cut-off not given, nearly all actives have AC50 up to about 26 µM;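 also: cells exposed to compound for 48 hours before readout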); settings: JHH-DIPG-1 glioma viability, CellTiter-Glo ATP luminescence
# [4] = SU-DIPG-XXV glioma cell viability, MIPE5.0 library, qHTS (AID 1347068; cut-off not given, nearly all actives have IC50 up to about 30 µM)
# [5] = LFS_MB_P medulloblastoma growth inhibition, cell-based, chromothripsis tumors, cisplatin or BGB combos (AID 1671449); settings: LFS_MB_P medulloblastoma cells;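 also: cells exposed for 96 hours; 0% = vehicle DMSO and 100% = killing by high DMSO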
# [6] = HDN33 neuroblastoma growth inhibition, cell-based, chromothripsis tumors, cisplatin or BGB combos (AID 1671450); settings: HDN33 neuroblastoma cells, stronger effect = higher value;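 also: cells exposed to compound for four days; 0% = vehicle DMSO and 100% = cell killing by high DMSO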
# [7] = ICB984 medulloblastoma cell growth inhibition, synergistic combos for chromothripsis tumors, cisplatin or BGB combos (AID 1671451; call rule not given here;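 also: cells exposed for 96 hours before readout; 0% = vehicle DMSO and 100% = killing by high DMSO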); settings: ICB984 medulloblastoma cells, drug combinations, stronger effect = higher value
# [8] = LFS_MB_1R medulloblastoma cell growth inhibition, synergistic combos for chromothripsis tumors, cisplatin or BGB combos (AID 1671452); settings: LFS_MB_1R medulloblastoma cells, stronger effect = higher value;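 also: cells exposed for 96 hours before readout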
# [9] = HTB85 osteosarcoma cell growth inhibition, synergistic combos for chromothripsis tumors, BGB or cisplatin IC20 combos (AID 1671453); settings: HTB85 osteosarcoma cells, drug combinations, stronger effect = higher value;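 also: cells exposed for 96 hours before readout; 0% = vehicle DMSO and 100% = high DMSO killing control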
# [10] = CRL2098 osteosarcoma cell growth inhibition, synergistic combos for chromothripsis tumors, BGB or cisplatin IC20 combos (AID 1671454); settings: CRL2098 osteosarcoma cells, drug combinations, stronger effect = higher value;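 also: cells exposed for 96 h before readout; 0% = vehicle DMSO and 100% = killing by high DMSO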
# [11] = HD-MB03 medulloblastoma cell growth inhibition, synergistic combos for chromothripsis tumors, BGB or cisplatin IC20 combos (AID 1671455; in the data active = inhibition above about 83%;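 also: 0% = vehicle DMSO and 100% = high DMSO as cytotoxic control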); settings: HD-MB03 medulloblastoma cells, stronger effect = higher value
# [12] = UWB1.289 ovarian carcinoma cell growth inhibition, synergistic combos for chromothripsis tumors, BGB or cisplatin combos (AID 1671456); settings: UWB1.289 ovarian carcinoma cells, stronger effect = higher value;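 also: cells exposed to compound for four days; 0% = vehicle DMSO and 100% = killing by high DMSO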
# [13] = LFS_MB_2R medulloblastoma cell growth inhibition, synergistic combos for chromothripsis tumors, cisplatin combos (AID 1671457); settings: LFS_MB_2R medulloblastoma cells, stronger effect = higher value;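 also: cells exposed to compound for four days before readout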
# [14] = MDA-MB-436 breast carcinoma cell growth inhibition, synergistic combos for chromothripsis tumors, BGB or cisplatin combos (AID 1671458; call rule not given here;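 also: cells exposed for 96 hours; 0% = vehicle DMSO and 100% = killing by high DMSO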); settings: MDA-MB-436 breast carcinoma growth inhibition, drug combinations, stronger effect = higher value
# [15] = UWB1.289_BRCA1 ovarian cancer growth, cell-based, BGB or cisplatin combinations (AID 1671459); settings: UWB1.289 BRCA1 ovarian carcinoma, drug combinations, stronger effect = higher value
# [16] = human astrocyte viability loss, single and combined drugs, cytotoxicity control for chromothriptic childhood tumor combination screen, cell-based, BGB or cisplatin IC20 combos (AID 1671460); settings: Human astrocytes, drug combinations, stronger effect = higher value;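 also: cells exposed to compounds for 96 hours before viability readout; 0% = vehicle and 100% = killing control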
# [17] = growth inhibition of BT084 medulloblastoma cells, cell-based, ICGC_MB145, cisplatin and BGB IC40 combos (AID 1671461); settings: drug combinations, stronger effect = higher value;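 also: cells exposed to drugs for 96 hours; 0% = vehicle DMSO and 100% = high DMSO full killing control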
# [18] = growth inhibition of RCMB18 medulloblastoma cells, cell-based, cisplatin and BGB IC40 combos (AID 1671462); settings: stronger effect = higher value;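 also: cells exposed to compound for four days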
# [19] = growth inhibition of CRL1545 osteosarcoma cells, cell-based, cisplatin and BGB IC20 combos (AID 1671464); settings: stronger effect = higher value;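 also: cells exposed to compound for 96 hours before readout; 0% = vehicle DMSO and 100% = high DMSO killing control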
# [20] = at 0.5 µM, stronger effect = higher value
# [21] = measured here: combination with BGB IC20, at 0.005 µM
# [22] = measured here: combination with BGB IC40, at 0.005 µM
# [23] = measured here: combination with BGB IC40, at 0.05 µM
# [24] = measured here: combination with cisplatin, at 0.5 µM, stronger effect = higher value
# [25] = measured here: combination with cisplatin, at 5 µM, stronger effect = higher value
# [26] = measured here: with BGB IC20 combination, at 0.5 µM
# [27] = measured here: with cisplatin IC20 combination, at 0.5 µM
# [28] = measured here: 5 uM single agent, at 5 µM
# [29] = measured here: combination with cisplatin, at 0.5 µM
# [30] = measured here: combination with cisplatin, at 5 µM
# [31] = measured here: with BGB IC20, at 0.5 µM
# [32] = measured here: with BGB IC20, at 5 µM
# [33] = measured here: with cisplatin IC20, at 0.5 µM
# [34] = measured here: with cisplatin IC20, at 5 µM
# [35] = measured here: combination with BGB at IC20, at 0.5 µM
# [36] = measured here: combination with cisplatin at IC20, at 0.5 µM
# [37] = measured here: combo with BGB at IC20, at 0.5 µM
# [38] = measured here: combo with cisplatin at IC20, at 0.5 µM
# [39] = measured here: inhibition with BGB combination, at 0.05 µM
# [40] = measured here: inhibition with cisplatin combination, at 0.05 µM
# [41] = measured here: BGB combination, at 0.5 µM
# [42] = measured here: BGB combination, at 5 µM
# [43] = measured here: cisplatin combination, at 0.5 µM
# [44] = measured here: cisplatin combination, at 5 µM
# [45] = BGB combination, concentration series, at 5 µM
# [46] = cisplatin combination, concentration series, at 5 µM
# [47] = measured here: combo with BGB IC20, at 0.5 µM
# [48] = measured here: combo with cisplatin IC20, at 0.5 µM
# [49] = cisplatin combination, at 0.5 µM
# [50] = measured here: BGB IC40 combination 0.05 uM, at 0.05 µM
# [51] = measured here: BGB IC40 combination, at 0.05 µM
structure (smiles),measurement,setting,value
NC(=O)c1nc(F)c[nH]c1=O,outcome,[1],inactive
same,outcome,[2],inactive
same,outcome,[3],inactive
same,outcome,[4],inactive
same,inhibition,[5]; [20],-5.96% (inactive)
same,inhibition,[5]; [21],-6.89%
same,inhibition,[5]; [22],86.3%
same,inhibition,[5]; [23],2.5%
same,inhibition,[5]; [24],-12.3%
same,inhibition,[5]; [25],-15%
same,inhibition,"[6]; BGB combo, at 5 µM",-13.7%
same,inhibition,[6]; at 0.5 µM,0.69% (inactive)
same,inhibition,"[6]; cisplatin combo, at 5 µM",-13.9%
same,inhibition,[6]; [26],-3.64%
same,inhibition,[6]; [27],-5.09%
same,inhibition,"[6]; single agent, at 5 µM",9.18%
same,inhibition,"[7]; BGB IC20 combo, at 0.005 µM",-3.29%
same,inhibition,"[7]; BGB IC40 combo, at 0.005 µM",-2.11%
same,inhibition,"[7]; BGB IC40 combo, at 0.05 µM",0.125%
same,inhibition,[7]; at 0.5 µM,0.29% (inactive)
same,inhibition,"[7]; cisplatin combo, at 0.05 µM",-4.93%
same,inhibition,"[7]; cisplatin combo, at 0.5 µM",4.34%
same,inhibition,"[7]; cisplatin combo, at 5 µM",4.92%
same,inhibition,[7]; [28],-8.47%
same,inhibition,[8]; at 0.5 µM,1.01% (inactive)
same,inhibition,[8]; [23],2.61%
same,inhibition,[8]; [29],-16.3%
same,inhibition,[8]; [30],16.6%
same,inhibition,[9]; at 0.5 µM,1.18% (inactive)
same,inhibition,[9]; [31],-2.45%
same,inhibition,[9]; [32],5.78%
same,inhibition,[9]; [33],-2.57%
same,inhibition,[9]; [34],4.67%
same,inhibition,"[9]; single agent, at 5 µM",17.5%
same,inhibition,[10]; at 0.5 µM,-7.02% (inactive)
same,inhibition,[10]; [35],-19%
same,inhibition,[10]; [36],9.34%
same,inhibition,[11]; at 0.5 µM,0.58% (inactive)
same,inhibition,[11]; [37],5.69%
same,inhibition,[11]; [38],-1.93%
same,inhibition,[12]; at 0.5 µM,4.26% (inactive)
same,inhibition,[12]; [39],6.54%
same,inhibition,[12]; [40],-1.23%
same,inhibition,[13]; at 0.5 µM,1.33% (inactive)
same,inhibition,[13]; [29],5.37%
same,inhibition,[13]; [30],9.87%
same,inhibition,[14]; at 0.5 µM,-2.87% (inactive)
same,inhibition,[14]; [41],-1.29%
same,inhibition,[14]; [42],-9.17%
same,inhibition,[14]; [43],-10.9%
same,inhibition,[14]; [44],-5.06%
same,inhibition,[15]; [45],-6.18%
same,inhibition,[15]; at 0.5 µM,1.49% (inactive)
same,inhibition,[15]; [46],2.48%
same,inhibition,[16]; at 0.5 µM,-3.48% (inactive)
same,inhibition,[16]; [47],-7.39%
same,inhibition,[16]; [48],-5.76%
same,inhibition,[17]; at 0.5 µM,-1.11% (inactive)
same,inhibition,[17]; [49],6.95%
same,inhibition,"[17]; cisplatin combination, at 5 µM",-101%
same,inhibition,[17]; [50],-16.8%
same,inhibition,"[17]; single agent, at 5 µM",4.66%
same,inhibition,[18]; at 0.5 µM,-6.23% (inactive)
same,inhibition,"[18]; cisplatin combo, at 5 µM",8.94%
same,inhibition,[18]; [51],-10.5%
same,inhibition,[18]; [29],-26.7%
same,inhibition,"[18]; single agent, at 5 µM",14.2%
same,inhibition,[19]; at 0.5 µM,13.8% (inactive)
same,inhibition,[19]; [26],6.76%
same,inhibition,[19]; [27],16%
same,inhibition,"[19]; single agent, at 0.05 µM",-15.2%
same,inhibition,"[19]; single agent, at 5 µM",-29.6%
O=C(CCCCCCNC(=O)c1cnc(N(c2ccccc2)c2ccccc2Cl)nc1)NO,AC50,[1],8.33 µM (active)
same,AC50,[2],3.72 µM (active)
same,AC50,[3],7.42 µM (active)
same,inhibition,[5]; [20],-18.4% (inactive)
same,inhibition,[5]; [21],-0.623%
same,inhibition,[5]; [22],-22.7%
same,inhibition,[5]; [23],-0.542%
same,inhibition,[5]; [24],-15.1%
same,inhibition,[5]; [25],99.5%
same,inhibition,"[6]; BGB combo, at 5 µM",50.4%
same,inhibition,[6]; at 0.5 µM,18.7% (inactive)
same,inhibition,"[6]; cisplatin combo, at 5 µM",56.8%
same,inhibition,[6]; [26],15.8%
same,inhibition,[6]; [27],22.8%
same,inhibition,"[6]; single agent, at 5 µM",62.1%
same,inhibition,"[7]; BGB IC20 combo, at 0.005 µM",12.6%
same,inhibition,"[7]; BGB IC40 combo, at 0.005 µM",-39.2%
same,inhibition,"[7]; BGB IC40 combo, at 0.05 µM",39.9%
same,inhibition,[7]; at 0.5 µM,-20.1% (inactive)
same,inhibition,"[7]; cisplatin combo, at 0.05 µM",37.5%
same,inhibition,"[7]; cisplatin combo, at 0.5 µM",-17.2%
same,inhibition,"[7]; cisplatin combo, at 5 µM",-24.9%
same,inhibition,[7]; [28],-20.1%
same,inhibition,[8]; at 0.5 µM,-5.6% (inactive)
same,inhibition,[8]; [23],-9.58%
same,inhibition,[8]; [29],-15.4%
same,inhibition,[8]; [30],66.7%
same,inhibition,[9]; at 0.5 µM,-4.65% (inactive)
same,inhibition,[9]; [31],-17.2%
same,inhibition,[9]; [32],33.1%
same,inhibition,[9]; [33],-7.92%
same,inhibition,[9]; [34],47.7%
same,inhibition,"[9]; single agent, at 5 µM",54%
same,inhibition,[10]; at 0.5 µM,-36.3% (inactive)
same,inhibition,[10]; [35],-46.5%
same,inhibition,[10]; [36],-0.706%
same,inhibition,[11]; at 0.5 µM,7.2% (inactive)
same,inhibition,[11]; [37],-0.477%
same,inhibition,[11]; [38],8.58%
same,inhibition,[12]; at 0.5 µM,8.33% (inactive)
same,inhibition,[12]; [39],-28.3%
same,inhibition,[12]; [40],-17.7%
same,inhibition,[13]; at 0.5 µM,-16.9% (inactive)
same,inhibition,[13]; [29],-6.73%
same,inhibition,[13]; [30],81%
same,inhibition,[14]; at 0.5 µM,-11.7% (inactive)
same,inhibition,[14]; [41],-16.5%
same,inhibition,[14]; [42],16.3%
same,inhibition,[14]; [43],-18%
same,inhibition,[14]; [44],30.9%
same,inhibition,[15]; [45],70.5%
same,inhibition,[15]; at 0.5 µM,15.1% (inactive)
same,inhibition,[15]; [46],83%
same,inhibition,[16]; at 0.5 µM,10.7% (inactive)
same,inhibition,[16]; [47],11.7%
same,inhibition,[16]; [48],14%
same,inhibition,[17]; at 0.5 µM,2.48% (inactive)
same,inhibition,[17]; [49],7.21%
same,inhibition,"[17]; cisplatin combination, at 5 µM",78.9%
same,inhibition,[17]; [50],-0.825%
same,inhibition,"[17]; single agent, at 5 µM",65%
same,inhibition,[18]; at 0.5 µM,-4.94% (inactive)
same,inhibition,"[18]; cisplatin combo, at 5 µM",64.2%
same,inhibition,[18]; [51],-4.49%
same,inhibition,[18]; [29],5.58%
same,inhibition,"[18]; single agent, at 5 µM",31.8%
same,inhibition,[19]; at 0.5 µM,32.3% (inactive)
same,inhibition,[19]; [26],16.7%
same,inhibition,[19]; [27],40.1%
same,inhibition,"[19]; single agent, at 0.05 µM",-5.85%
same,inhibition,"[19]; single agent, at 5 µM",88.6%
